Assay results reported in PubChem BioAssay (Tox21).
Records with an inconclusive call do not appear. Activity calls are given as the source filed them. Unless noted, calls come from the whole dose curve; as a rule, active = well fitted curve in the direction sought with a large enough effect in the repeat runs; inconclusive = weak or mixed curves; inactive = no such curve, though single readings can be large; an effect the other way counts as inactive or inconclusive.

Tests used:
[1] = qHTS assay to identify small molecule antagonists of the sonic hedgehog signaling (Shh) pathway (AID 1259369; calls by dose curve; note: nearly all actives have a fitted effect of over 45% in size)
In short: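 NIH/3T3-derived 3T3Gli1-Luc cells with stably integrated Gli1-Luc reporter were preincubated 4hr at 37 C, then given compounds in DMSO plus Shh conditioned medium and incubated 24hr. Firefly luciferase luminescence read after 30min reagent at room temperature.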

[2] = biological target: Estrogen receptor beta (Homo sapiens) (UniProt Q92731); experiment: qHTS assay to identify small molecule agonists of the estrogen receptor beta (ER-beta) signaling pathway (AID 1259377; active = well fitted activation curve with a large enough effect in the signal ratio in the repeat runs, not every such curve was filed as active; the % refers to the signal ratio)
In short: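 In HEK293T cells bearing a UAS-beta-lactamase reporter under ER-beta control, DMSO-delivered compounds were incubated for 16 hr at 37C. Activity was detected as fluorescence 2 hours after LiveBLAzer B/G FRET substrate addition.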

[3] = biological target: Estrogen receptor beta (Homo sapiens) (UniProt Q92731); experiment: qHTS assay to identify small molecule antagonists of the estrogen receptor beta (ER-beta) signaling pathway (AID 1259378; active = well fitted inhibition curve with a large enough effect in the signal ratio in the repeat runs, not every such curve was filed as active; the % refers to the signal ratio)
In short: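 Antagonist mode: compounds added to beta-lactamase reporter HEK293T ER-beta-UAS cells stimulated with E2 (1nM final), 16 hr at 37C. LiveBLAzer B/G FRET substrate, 2 hours room temperature, fluorescence read-out.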

[4] = qHTS assay to identify small molecule agonists of the androgen receptor (AR) signaling pathway in the presence of an antagonist - cell viability counter screen (AID 1259379); note: series mostly up to about 92 µM; nearly all actives have a fitted effect of over 25% in size
In short: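 MDA-kb2 human breast carcinoma cells (stable MMTV-luciferase, AR/GR responsive) were seeded 3,000 cells/well, pre-incubated 5 hr at 37C without CO2, then given 3.0uM nilutamide and compounds at 15 concentrations for 16 hr. Viability was read by CellTiter-Fluor fluorescence.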

[5] = qHTS assay to identify small molecule agonists of the estrogen receptor beta (ER-beta) signaling pathway - cell viability counter screen (AID 1259380); note: nearly all actives have a fitted effect of over 30% in size
In short: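 ER-beta-UAS-bla HEK293T cells in medium with 2% charcoal-stripped FBS were preincubated 6 hr at 37C, dosed with compound in DMSO for 16 hr, then after the bla read, CellTiter-Glo was added for 30 min at room temperature; luminescence recorded.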

[6] = qHTS assay to identify small molecule antagonists of the estrogen receptor beta (ER-beta) signaling pathway - cell viability counter screen (AID 1259382);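 note: HEK293T cells carrying ER-beta-UAS-bla reporter stimulated with estradiol; series mostly up to about 92 µM; nearly all actives have a fitted effect of over 55% in size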
In short: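 ER-beta-UAS-bla HEK293T cells (2,000/well, 2% charcoal-stripped FBS) were pre-incubated 6 hr at 37C, then given compound plus 1nM final 17-beta-estradiol for 16 hr. Viability was read in the same wells by CellTiter-Glo luminescence after 30 min at room temperature.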

[7] = biological target: Estrogen receptor (Homo sapiens) (UniProt P03372); experiment: qHTS assay to identify small molecule agonists of the estrogen receptor alpha (ER-alpha) signaling pathway in the presence of an antagonist (AID 1259383; calls by dose curve; note: top concentration of the series differs between compounds; nearly all actives have a fitted effect of over 15% in size)
In short: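 VM7Luc4E2 cells (endogenous full-length ER-alpha, 4×ERE-luciferase) were precultured 5 days in phenol red-free medium with 10% charcoal-stripped FBS, given 10.0nM ICI-182,780 (final), then treated with compounds at 15 concentrations for 22hr at 37C; luminescence read with ONE-Glo.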

[8] = qHTS assay to identify small molecule agonists or antagonists of the thyroid stimulating hormone receptor (TSHR) signaling pathway - wild type cell line counter screen (AID 1259384; calls by dose curve)
In short: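 Counter screen in untransfected Hek293: compounds (15-point titration, triplicate) plus phosphodiesterase inhibitor Ro20-1724 added after 18 h plating; 30 min RT. Intracellular cAMP via competitive d2/cryptate immunoassay, 1 h incubation.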

[9] = biological target: Thyrotropin receptor (Homo sapiens) (UniProt P16473); experiment: qHTS assay to identify small molecule antagonists of the thyroid stimulating hormone receptor (TSHR) signaling pathway (AID 1259385; calls by dose curve; note: nearly all actives have a fitted effect of over 20% in size)
In short: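 Antagonist mode: compound-treated TSHR-expressing HEK293 cells were stimulated with 1.5 ng/mL TSH (final) in presence of Ro20-1724 for 30 min at RT. HTRF cAMP detection after 1 h; each compound tested at 15 concentrations, triplicate.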

[10] = qHTS assay to identify small molecule agonists of the estrogen receptor alpha (ER-alpha) signaling pathway in the presence of an antagonist - cell viability counter screen (AID 1259386);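 note: series mostly up to about 92 µM; cells exposed to compounds for 22 h at 37 °C before the viability read; nearly all actives have a fitted effect of over 30% in size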
In short: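 VM7Luc4E2 cells (endogenous full-length ER-alpha, 4×ERE-luciferase) were held 5 days in phenol red-free medium with 10% charcoal-stripped FBS, plated, then given 10.0nM ICI-182,780 and compounds at 15 concentrations for 22hr at 37C; viability read by CellTiter-Fluor fluorescence.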

[11] = biological target: Progesterone receptor (Homo sapiens) (UniProt P06401); experiment: qHTS assay to identify small molecule agonists of the progesterone receptor (PR) signaling pathway (AID 1346784; calls by dose curve; note: nearly all actives have a fitted effect of over 30% in size)
In short: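 Using charcoal-stripped serum (2%) to limit endogenous steroids, PR-UAS-bla HEK 293T cells received compounds for 16 hr at 37C after 6 hr plating; beta-lactamase FRET fluorescence was recorded following 2 hr substrate loading at room temperature.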

[12] = qHTS assay to identify small molecule agonists of the progesterone receptor (PR) signaling pathway - cell viability counter screen (AID 1346799; calls by dose curve; note: nearly all actives have a fitted effect of over 45% in size)
In short: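 Cytotoxicity in PR-bla HEK293T cells: 16 h compound, 37C; CellTiter-Glo added post-FRET read; luminescence after 30 min RT.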

[13] = qHTS assay to identify small molecule antagonists of the TGF-beta/Smad signaling pathway - cell viability counter screen (AID 1346824); note: nearly all actives have a fitted effect of over 50% in size
In short: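 Cytotoxicity counter-screen run in the same wells as the beta-lactamase Smad reporter read: CellTiter-Glo luminescence after 30 min at room temperature. HEK 293T SBE-bla cells had 5 hr compound exposure at 37 C with TGF-beta1 (0.25 ng/mL stock).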

[14] = qHTS assay to identify small molecule agonists of the TGF-beta/Smad signaling pathway - cell viability counter screen (AID 1346829); note: top concentration of the series differs between compounds; nearly all actives have a fitted effect of over 45% in size
In short: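 Tox21 qHTS format: SBE-bla HEK 293T cells treated with DMSO-dissolved compounds for 5 hr; CellTiter-Glo luminescence after 30 min at room temperature.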

[15] = qHTS assay to identify small molecule agonists of the TGF-beta/Smad signaling pathway (AID 1346859; active = well fitted activation curve with a large enough effect in the signal ratio in the repeat runs, not every such curve was filed as active; the % refers to the signal ratio; note: series mostly up to about 77 µM)
In short: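 Stable Smad binding element-beta-lactamase HEK 293T cells; 5 hr compound exposure at 37 C under 5% CO2; 2 hr room-temperature substrate step; fluorescence excited at 405 nm, collected at 460 nm and 530 nm.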

[16] = biological target: Progesterone receptor (Homo sapiens) (UniProt P06401); experiment: qHTS assay to identify small molecule antagonists of the progesterone receptor (PR) signaling pathway (AID 1346795; active = well fitted inhibition curve with a large enough effect in the signal ratio in the repeat runs, not every such curve was filed as active; the % refers to the signal ratio)
In short: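 Inhibition of R5020-induced (1 nM final) beta-lactamase reporter signal in PR-UAS-bla HEK293T cells was scored by FRET fluorescence after overnight (16 hr) compound treatment.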

[17] = qHTS assay to identify small molecule antagonists of the progesterone receptor (PR) signaling pathway - cell viability counter screen (AID 1346798); note: series mostly up to about 92 µM; nearly all actives have a fitted effect of over 50% in size
In short: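 ATP content as viability readout: CellTiter-Glo luminescence, 30 min room temperature, in PR-UAS-bla HEK293T cells after 16 hr compound/R5020 treatment at 37C and 5% CO2.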

[18] = biological target: Thyrotropin-releasing hormone receptor (Homo sapiens) (UniProt P34981); experiment: qHTS assay to identify small molecule antagonists of the thyrotropin-releasing hormone receptor (TRHR) signaling pathway (AID 1346877; active = well fitted inhibition curve with a large enough effect in the repeat runs, not every such curve was filed as active; note: series mostly up to about 51 µM)
In short: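 TRHR-expressing HEK293 cells were seeded, cultured 18 h at 37 °C, then loaded with calcium dye for 2 h. Compounds were pre-incubated 5 min at room temperature before 1 nM TRH (final) was added, and kinetic fluorescence was recorded for 3 min.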

[19] = biological target: Thyrotropin-releasing hormone receptor (Homo sapiens) (UniProt P34981); experiment: qHTS assay to identify small molecule agonists of the thyrotropin-releasing hormone receptor (TRHR) signaling pathway (AID 1346891; calls by dose curve; note: series mostly up to about 58 µM)
In short: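 In 1536-format, 1500 TRHR-Hek293 cells per well grew 18 h, took up calcium dye for 2 h at 37 °C, received compound, and were read kinetically; 15-point titrations, triplicates.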

[20] = biological target: Androgen receptor (Homo sapiens) (UniProt P10275); experiment: qHTS assay to identify small molecule agonists of the androgen receptor (AR) signaling pathway in the presence of an antagonist (AID 1259381; calls by dose curve; note: nearly all actives have a fitted effect of over 15% in size)
In short: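 MDA-kb2 human breast carcinoma cells carrying an MMTV-luciferase reporter (AR- and GR-responsive) were treated with compounds at 15 concentrations plus 3.0uM final nilutamide for 16hr at 37C without CO2; luminescence was read after ONE-Glo addition.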

Measured: Potency

Sequence of Thyrotropin receptor (Homo sapiens) (P16473 whole entry, looked up): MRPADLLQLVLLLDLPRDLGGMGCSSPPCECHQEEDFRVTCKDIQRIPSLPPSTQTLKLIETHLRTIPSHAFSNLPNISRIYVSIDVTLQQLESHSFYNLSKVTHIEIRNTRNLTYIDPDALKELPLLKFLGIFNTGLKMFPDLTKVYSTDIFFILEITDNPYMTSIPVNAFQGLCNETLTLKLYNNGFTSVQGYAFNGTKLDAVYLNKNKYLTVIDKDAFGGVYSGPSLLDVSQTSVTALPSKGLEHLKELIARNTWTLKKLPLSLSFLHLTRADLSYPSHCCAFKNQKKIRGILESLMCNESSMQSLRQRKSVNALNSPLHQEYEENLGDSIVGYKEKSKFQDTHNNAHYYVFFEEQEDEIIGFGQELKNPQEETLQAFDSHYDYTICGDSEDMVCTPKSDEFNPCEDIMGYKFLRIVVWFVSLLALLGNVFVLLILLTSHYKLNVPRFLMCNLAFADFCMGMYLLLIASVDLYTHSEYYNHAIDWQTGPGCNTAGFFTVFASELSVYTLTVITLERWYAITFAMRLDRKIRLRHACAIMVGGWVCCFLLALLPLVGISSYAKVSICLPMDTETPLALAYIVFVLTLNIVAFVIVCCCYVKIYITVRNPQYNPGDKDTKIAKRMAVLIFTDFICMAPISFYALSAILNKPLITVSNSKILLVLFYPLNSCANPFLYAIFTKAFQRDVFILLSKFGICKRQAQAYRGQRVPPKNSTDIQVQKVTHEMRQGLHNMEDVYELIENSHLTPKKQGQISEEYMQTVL
Sequence of Thyrotropin-releasing hormone receptor (Homo sapiens) (P34981 whole entry, looked up): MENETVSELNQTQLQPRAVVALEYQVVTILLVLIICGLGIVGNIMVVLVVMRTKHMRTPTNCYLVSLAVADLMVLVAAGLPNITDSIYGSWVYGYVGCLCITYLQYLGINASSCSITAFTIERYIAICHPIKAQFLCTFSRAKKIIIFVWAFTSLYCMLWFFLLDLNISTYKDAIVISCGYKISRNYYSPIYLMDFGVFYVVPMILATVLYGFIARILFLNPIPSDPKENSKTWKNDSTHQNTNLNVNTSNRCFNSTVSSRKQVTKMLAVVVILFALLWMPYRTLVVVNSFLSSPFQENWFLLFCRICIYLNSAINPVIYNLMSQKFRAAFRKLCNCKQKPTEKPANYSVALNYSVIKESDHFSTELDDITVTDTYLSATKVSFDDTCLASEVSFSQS
Sequence of Progesterone receptor (Homo sapiens) (P06401 whole entry, looked up): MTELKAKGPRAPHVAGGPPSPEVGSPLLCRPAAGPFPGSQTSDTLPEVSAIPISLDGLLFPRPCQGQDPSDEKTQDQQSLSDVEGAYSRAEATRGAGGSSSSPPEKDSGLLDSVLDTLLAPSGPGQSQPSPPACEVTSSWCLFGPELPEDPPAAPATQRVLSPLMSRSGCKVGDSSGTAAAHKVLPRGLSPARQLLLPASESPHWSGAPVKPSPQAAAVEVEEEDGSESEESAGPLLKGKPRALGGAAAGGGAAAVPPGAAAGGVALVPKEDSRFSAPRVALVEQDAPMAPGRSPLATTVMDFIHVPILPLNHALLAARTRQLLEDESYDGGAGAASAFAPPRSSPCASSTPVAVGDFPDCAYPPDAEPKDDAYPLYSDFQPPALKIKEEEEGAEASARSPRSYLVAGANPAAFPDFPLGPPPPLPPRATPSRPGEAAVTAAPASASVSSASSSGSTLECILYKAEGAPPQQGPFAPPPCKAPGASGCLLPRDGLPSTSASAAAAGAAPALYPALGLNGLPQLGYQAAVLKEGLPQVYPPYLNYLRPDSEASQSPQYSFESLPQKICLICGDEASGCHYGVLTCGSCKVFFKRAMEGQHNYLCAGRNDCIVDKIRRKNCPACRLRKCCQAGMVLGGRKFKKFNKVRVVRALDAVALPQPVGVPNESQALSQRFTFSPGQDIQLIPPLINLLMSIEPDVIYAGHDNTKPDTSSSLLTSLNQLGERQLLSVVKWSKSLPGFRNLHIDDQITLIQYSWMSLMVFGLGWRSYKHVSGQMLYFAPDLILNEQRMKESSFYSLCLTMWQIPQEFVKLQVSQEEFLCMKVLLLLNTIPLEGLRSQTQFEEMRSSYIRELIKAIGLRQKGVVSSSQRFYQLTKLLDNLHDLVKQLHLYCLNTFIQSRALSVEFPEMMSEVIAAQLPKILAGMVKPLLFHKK
Sequence of Estrogen receptor (Homo sapiens) (P03372 whole entry, looked up): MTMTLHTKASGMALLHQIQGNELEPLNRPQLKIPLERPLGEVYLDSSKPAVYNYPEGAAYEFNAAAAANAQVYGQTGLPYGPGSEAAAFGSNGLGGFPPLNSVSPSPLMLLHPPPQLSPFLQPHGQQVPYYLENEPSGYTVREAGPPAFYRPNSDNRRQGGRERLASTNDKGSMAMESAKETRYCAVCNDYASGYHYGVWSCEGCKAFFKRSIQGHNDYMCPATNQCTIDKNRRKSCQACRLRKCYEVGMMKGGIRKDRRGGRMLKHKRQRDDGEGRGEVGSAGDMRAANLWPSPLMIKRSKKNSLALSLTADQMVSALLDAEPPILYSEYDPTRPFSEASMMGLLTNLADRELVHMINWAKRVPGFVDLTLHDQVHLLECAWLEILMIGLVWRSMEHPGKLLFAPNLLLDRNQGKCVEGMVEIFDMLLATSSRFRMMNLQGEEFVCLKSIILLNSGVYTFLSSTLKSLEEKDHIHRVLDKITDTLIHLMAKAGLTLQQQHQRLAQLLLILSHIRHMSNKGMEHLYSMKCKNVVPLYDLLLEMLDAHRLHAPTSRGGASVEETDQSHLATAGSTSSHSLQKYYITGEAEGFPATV
Sequence of Estrogen receptor beta (Homo sapiens) (Q92731 whole entry, looked up): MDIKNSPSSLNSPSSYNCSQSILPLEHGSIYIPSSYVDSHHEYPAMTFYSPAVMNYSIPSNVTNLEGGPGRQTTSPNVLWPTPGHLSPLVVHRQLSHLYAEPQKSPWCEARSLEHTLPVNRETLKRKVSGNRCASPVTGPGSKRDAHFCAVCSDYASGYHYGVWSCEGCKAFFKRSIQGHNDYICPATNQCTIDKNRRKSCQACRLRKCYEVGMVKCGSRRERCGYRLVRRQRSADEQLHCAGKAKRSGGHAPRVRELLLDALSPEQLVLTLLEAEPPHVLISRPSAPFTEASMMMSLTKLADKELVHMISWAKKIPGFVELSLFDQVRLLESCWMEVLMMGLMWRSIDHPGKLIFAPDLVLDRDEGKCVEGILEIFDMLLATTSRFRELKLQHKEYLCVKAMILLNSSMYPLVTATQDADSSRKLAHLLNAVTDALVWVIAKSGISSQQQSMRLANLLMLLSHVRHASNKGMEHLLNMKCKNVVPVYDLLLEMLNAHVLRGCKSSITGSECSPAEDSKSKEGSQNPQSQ
Sequence of Androgen receptor (Homo sapiens) (P10275 whole entry, looked up): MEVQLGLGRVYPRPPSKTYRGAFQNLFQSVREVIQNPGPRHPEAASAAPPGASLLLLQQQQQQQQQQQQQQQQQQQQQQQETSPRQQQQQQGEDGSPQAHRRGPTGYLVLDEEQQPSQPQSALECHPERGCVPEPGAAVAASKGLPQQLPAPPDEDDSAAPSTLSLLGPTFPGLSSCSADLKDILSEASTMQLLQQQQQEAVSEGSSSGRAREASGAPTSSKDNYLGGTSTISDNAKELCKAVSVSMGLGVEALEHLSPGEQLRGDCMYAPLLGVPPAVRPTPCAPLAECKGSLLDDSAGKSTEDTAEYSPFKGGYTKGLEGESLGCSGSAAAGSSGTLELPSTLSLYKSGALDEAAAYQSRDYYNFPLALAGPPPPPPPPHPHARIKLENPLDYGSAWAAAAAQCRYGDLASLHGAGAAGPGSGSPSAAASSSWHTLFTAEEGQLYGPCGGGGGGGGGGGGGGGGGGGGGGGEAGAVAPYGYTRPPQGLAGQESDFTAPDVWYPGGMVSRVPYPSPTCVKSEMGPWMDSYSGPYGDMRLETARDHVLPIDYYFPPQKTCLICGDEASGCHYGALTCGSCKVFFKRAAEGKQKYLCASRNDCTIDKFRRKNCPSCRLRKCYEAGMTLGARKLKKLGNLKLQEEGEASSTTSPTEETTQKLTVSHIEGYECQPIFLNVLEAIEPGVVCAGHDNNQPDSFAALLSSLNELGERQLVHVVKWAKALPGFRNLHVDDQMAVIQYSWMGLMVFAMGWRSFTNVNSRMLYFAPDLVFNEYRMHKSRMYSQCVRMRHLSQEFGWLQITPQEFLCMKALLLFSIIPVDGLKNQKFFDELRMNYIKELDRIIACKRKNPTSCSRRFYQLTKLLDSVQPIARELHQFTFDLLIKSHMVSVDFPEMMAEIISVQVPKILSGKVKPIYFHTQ

CCCCc1ccc2c(n1)[C@@H](c1ccc(OC)cc1C[C@H](C)C(=O)O)[C@H](C(=O)O)[C@H]2c1ccc2c(c1)OCO2
not listed: [16] | [17] | [18] | [19] | [20]
inactive: all other assays above

CC(=O)c1ccc2ccccc2c1
not listed: [20]
inactive: all other assays above

CCOC(=O)COC(=O)c1ccccc1C(=O)OCC
not listed: [15] | [18] | [20]
inactive: all other assays above

CCCCCCCCCC[N+](C)(C)[O-]
not listed: [8] | [9]
inactive: all other assays above

C[N+](C)(CCOc1ccccc1)Cc1cccs1
not listed: [7] | [11] | [15] | [16]
inactive: all other assays above

CC(=O)NC(=O)c1ccccc1O
not listed: [20]
inactive: all other assays above

CCOC(=O)CCC(=O)OCC
not listed: [11] | [16] | [20]
inactive: all other assays above

CC(C)(N)C#N
not listed: [10] | [14] | [20]
inactive: all other assays above
